# L3MBTL1 inh-1 – blocks human L3MBTL1; AlphaScreen L3MBTL1–H3K9me1 peptide binding; Potency, µM (titrated, usually from 57.1 µM), inactives show at the highest dose activity, negative = inhibition, most hits filed as inhibitors; 230,000 tested, 0.66% active; AID 485360; Q9Y468; also: % is scaled to controls: 0 for no effect and ±100 for the full control effect; nearly all actives have a fitted effect of over 60% in size
#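 L3MBTL1 50 nM + b-AHA-H3(1-15)K9me1 75 nM, 30 min RT; compound added, 30 min RT; streptavidin donor/Ni-chelate acceptor beads 10 ug/mL each final, 30 min RT dark; AlphaScreen read.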
# BLM helicase inh – inhibitors of human Bloom syndrome helicase BLM; recombinant BLM DNA unwinding, fluorescence dequenching; Potency, µM (top dose mostly 56.1 µM), without a hit: at the top dose activity change, negative = inhibition, most hits filed as inhibitors; 350,000 tested, 0.2% active;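 also: plate controls were vehicle for no effect and no enzyme for full effect; nearly all actives have a fitted effect of over 35% in size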
# APEX1 inh – APE1 (human) endonuclease inhibition | recombinant APE1, TAMRA/BHQ-2 abasic DNA cleavage fluorescence | Potency, µM (titrated, usually from 65.8 µM), for inactives: at the highest dose activity change, negative = inhibition, actives largely listed as inhibitors | 350,000 tested, 0.35% active | AID 2517;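 also: plate controls were vehicle for no effect and reference inhibitor for full effect; nearly all actives have a fitted effect of over 55% in size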
#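 Activity was derived from the fluorescence gain between first and third kinetic reads (60 s intervals, ex 525/em 598 nm) after 50 nM THF-abasic TAMRA/BHQ-2 duplex was added to 0.75 nM APE1 preincubated 15 min with compound.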
# RECQ1 inh – inhibitors of human RECQ1 DNA helicase; P46063; Potency, µM (highest dose often 57.3 µM), for the others: top-dose activity, negative = inhibition, usual class: inhibitors; RECQ1 DNA unwinding, red fluorescence kinetic read; 240,000 tested, 0.54% active;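 also: plate controls were vehicle for no effect and no enzyme for full effect; nearly all actives have a fitted effect of over 30% in size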
# Target sequence (P46063 whole entry, looked up): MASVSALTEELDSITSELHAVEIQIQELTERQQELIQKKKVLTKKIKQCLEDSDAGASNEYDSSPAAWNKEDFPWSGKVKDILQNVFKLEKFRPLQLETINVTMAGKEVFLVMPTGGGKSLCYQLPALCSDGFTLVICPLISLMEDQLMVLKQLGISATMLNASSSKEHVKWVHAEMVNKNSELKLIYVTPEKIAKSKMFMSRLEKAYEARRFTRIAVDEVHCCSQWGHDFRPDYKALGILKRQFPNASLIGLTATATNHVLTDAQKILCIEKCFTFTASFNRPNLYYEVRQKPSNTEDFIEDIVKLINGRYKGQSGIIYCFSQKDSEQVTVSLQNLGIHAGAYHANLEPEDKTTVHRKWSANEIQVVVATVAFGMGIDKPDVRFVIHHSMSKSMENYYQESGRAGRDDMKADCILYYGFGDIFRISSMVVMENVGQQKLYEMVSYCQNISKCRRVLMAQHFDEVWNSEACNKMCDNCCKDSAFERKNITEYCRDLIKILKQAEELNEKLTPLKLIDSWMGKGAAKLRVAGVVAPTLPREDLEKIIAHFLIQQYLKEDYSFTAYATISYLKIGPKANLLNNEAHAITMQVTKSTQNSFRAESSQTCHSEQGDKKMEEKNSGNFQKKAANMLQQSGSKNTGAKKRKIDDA
#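 RECQ1T1 50 nM; forked duplex (20 bp + 30-nt ss tails) 200 nM, ATP 2 mM final; pH 8.0, 2 mM MgCl2, 2.5 ug/ml poly(dI-dC); 15 min compound preincubation; discontinuous kinetic read over 2 h at RT.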
# L3MBTL1 inh-2 – validation of human L3MBTL1 methyl-lysine binding inhibitors. shares compounds with L3MBTL1 inh-1. 500 tested, 91% active. AID 540279. L3MBTL1 methyl-lysine binding inhibition, biochemical qHTS. Potency, µM, hits mostly inhibitors; also: nearly all actives have a fitted effect of over 70% in size
# L3MBTL1 ctr – counter-screen for L3MBTL1 inhibitors: AlphaScreen signal interference | shares compounds with L3MBTL1 inh-1 | Potency, µM (top dose mostly 57.1 µM), without a hit: at the top dose activity change, negative = inhibition, actives largely listed as inhibitors | 500 tested, under 10 active | AlphaScreen counterscreen, signal inhibition; also: 0% is about no effect
# Numbers without * were called inactive; i = inactive; ? = inconclusive; · = no result given. Hits are enriched below; roughly 0.78% of the tested compounds scored in any of these assays. Calls follow the shape of the dose curve; as a rule, active = well fitted curve in the direction sought with a large enough effect; inconclusive = small, poorly fitted or top-dose-only effect, or another doubt; inactive = no such curve, though single readings can be large; an effect the other way counts as inactive or inconclusive. Potency is read from the fitted curve at half-maximal effect.
SMILES,L3MBTL1 inh-1,BLM helicase inh,APEX1 inh,RECQ1 inh,L3MBTL1 inh-2,L3MBTL1 ctr
Cc1cc(/C=C2/C(=N)N3C(=NC2=O)SN=C3S(C)(=O)=O)c(C)n1-c1ccccc1F,·,-11%,23%,-28%,·,·
O=C(Nc1ccc(F)cc1F)c1ccc2c(O)c(S(=O)(=O)c3ccc(Cl)cc3)c(=O)[nH]c2c1,·,-1%,·,·,·,·
Cc1c(-n2c(SCC(C)C)nc3ccccc3c2=O)c(=O)n(-c2ccccc2)n1C,1%,0%,0%,i,·,·
COc1ccc(C2CC(=O)Nc3ccccc3S2(=O)=O)cc1OC (configuration not stated),11µM*,2%,?,-15%,?,1%
Cc1ccc(-c2csc3ncn(CC#N)c(=O)c23)cc1C,22µM*,-28%,-73%,·,21*,13%
O=C(C1=C(O)C(=O)N(c2nc3ccc(Cl)cc3s2)C1c1ccco1)c1ccco1 (configuration not stated),20µM*,·,-13%,·,6*,-4%
CC[C@H](C)[C@H](NC(=O)[C@H](CO)NC(=O)[C@H](CC(C)C)NC(=O)[C@@H]1CCCN1C(=O)[C@@H]1CCCN1C(=O)[C@H](CC(=O)O)NC(=O)[C@@H](N)CC(=O)O)C(=O)N[C@@H](CC(=O)O)C(=O)N[C@@H](CC(C)C)C(=O)N[C@H](C(=O)N[C@@H](Cc1ccccc1)C(=O)N[C@@H](Cc1cnc[nH]1)C(=O)N[C@@H](CC(C)C)C(=O)N[C@@H](CC(C)C)C(=O)N[C@@H](CCCNC(=N)N)C(=O)N[C@H](C(=O)N[C@@H](CC(C)C)C(=O)N[C@@H](CC(C)C)C(=O)N[C@@H](CCC(=O)O)C(=O)N[C@@H](CC(C)C)C(=O)N[C@@H](C)C(=O)N[C@@H](CCCNC(=N)N)C(=O)N[C@H](C(=O)N[C@@H](CCC(N)=O)C(=O)N[C@@H](CO)C(=O)N[C@@H](CCC(N)=O)C(=O)N[C@@H](CCCNC(=N)N)C(=O)N[C@@H](CCC(=O)O)C(=O)N[C@@H](CCCNC(=N)N)C(=O)N[C@@H](C)C(=O)N[C@@H](CCC(=O)O)C(=O)N[C@@H](CCC(N)=O)C(=O)N[C@@H](CC(N)=O)C(=O)N[C@@H](CCCNC(=N)N)C(=O)N[C@H](C(=O)N[C@H](C(=O)N[C@@H](Cc1ccccc1)C(=O)N[C@@H](CC(=O)O)C(=O)N[C@@H](CO)C(=O)N[C@H](C(N)=O)C(C)C)[C@@H](C)CC)[C@@H](C)CC)[C@@H](C)O)[C@@H](C)O)[C@@H](C)O,·,-2%,3%,-8%,·,·
CCc1cc2c(=O)c(-c3nc4ccccc4n3C)coc2c(CN2CCC(C)CC2)c1O,·,2%,3%,·,·,·

# Bioassay records as filed in PubChem.
